SMILES strings stand for the structures. Hit rate of the full screen: of about 16,000 compounds, about 5,700 (36%) were called active. Not shown: some 24% with an inconclusive outcome. The list shows a part of the results. Values without a mark were called inactive. The call rests on the fitted dose curve; in most records, active means well fitted curve in the direction sought with a large enough effect; inconclusive means small, poorly fitted or top-dose-only effect, or effect the other way; inactive means no such curve, though single readings can be large or run the other way.
On the % scale 0 is the no-effect control and ±100 the full control effect.

For the assay, the target named is Cytochrome P450 1A2 (Homo sapiens) (UniProt P05177). Description: Cytochrome panel assay with activity outcomes. As to conditions: recombinant CYP, pro-luciferin dealkylation, luminescence, p450-cyp1a2; series mostly up to 57.1 µM.
Cytochrome P450 1A2 (Homo sapiens), sequence (P05177 whole entry, looked up): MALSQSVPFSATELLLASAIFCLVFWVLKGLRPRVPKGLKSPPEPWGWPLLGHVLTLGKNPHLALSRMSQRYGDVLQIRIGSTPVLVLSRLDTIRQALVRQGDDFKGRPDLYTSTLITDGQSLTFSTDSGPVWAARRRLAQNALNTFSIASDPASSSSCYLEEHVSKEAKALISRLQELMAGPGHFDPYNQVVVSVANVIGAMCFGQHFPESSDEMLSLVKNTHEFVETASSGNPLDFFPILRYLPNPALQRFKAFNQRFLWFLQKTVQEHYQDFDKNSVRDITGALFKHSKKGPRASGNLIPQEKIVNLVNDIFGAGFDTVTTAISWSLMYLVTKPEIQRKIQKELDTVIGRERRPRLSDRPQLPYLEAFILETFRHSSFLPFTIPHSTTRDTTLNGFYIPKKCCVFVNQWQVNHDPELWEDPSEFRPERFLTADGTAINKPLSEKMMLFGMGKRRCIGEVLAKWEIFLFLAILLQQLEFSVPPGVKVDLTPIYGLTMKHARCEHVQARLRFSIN
In the case of `CCN1CCC[C@H]1CNC(=O)c1c(OC)ccc(Br)c1OC`, the AC50 result was “inactive”. Consider `COc1ccccc1/C=C/C(=O)c1c2c(c(C)[nH]c1=O)CCCC2`, for which the AC50 was 12600 nM (active). Take `S=C(Nc1ccccc1)Nc1ccc(OCc2ccccc2)cc1`: the AC50 was 5620 nM (active). Consider `CCOC(=O)c1c(C)n(C)c2ccc(OC(=O)c3ccco3)cc12`, for which the AC50 was 355 nM (active). Still for that read-out and setting: the value for `COC(=O)c1ccc2ccn(CC(=O)NC3CCCCC3)c2c1` was “inactive”; that for `Cc1ccnc(N2C(=O)C3C4CC(C(Br)C4Br)C3C2=O)c1` (stereo unspecified) was “inactive”; that for `CCc1c(C(C)O)oc2ccc3c(C)cc(=O)oc3c12` (stereo unspecified) was 282 nM (active). In the case of `Cc1cc(=O)oc(C)c1C(=O)NCc1ccccc1`, the AC50 entry is “inactive”. On the same count and under the same terms, the value for `Cn1c(=O)n(C)c2cc(S(=O)(=O)O)ccc21` was “inactive”; that for `COc1ccc(CNC(=O)c2csc(Cc3ccc(Cl)cc3)n2)cc1` was 891 nM (active); that for `Cc1cccc(NC(=S)NC(=O)c2cc(-c3ccccc3)nc3ccccc23)c1` was 8910 nM (active). Consider `CS(=O)(=O)Nc1cccc(-c2ccc3ncnc(Nc4ccccc4)c3c2)c1`, for which the AC50 is 1000 nM (active). The same measure, in the same setting: the value for `CCc1cccc2c(-c3ccccc3)c3c(nc12)OCC3` was 316 nM (active); that for `O=C(O)c1ccc(/C=N\N=C2c3ccccc3-c3ccccc32)cc1` was 126 nM (active).

Turning to `CCCC(=O)Nc1cc(-c2cn3cccnc3n2)ccc1OC`, the AC50 is 100 nM (active).

For the compound `Cc1ccc(-c2nnc(-c3ccc4ccccc4c3)o2)cc1`, the AC50 is 631 nM (active). With `CCn1c(=O)cc(SCC(=O)Nc2cc(OC)c(OC)c(OC)c2)c2ccccc21`, the AC50 result was “inactive”. The same measure, in the same setting: then `NC(N)=Nc1ccc(Cl)cc1`, with “inactive”.

With `c1cc(CNCCCN2CCOCC2)ccn1`, the AC50 entry was “inactive”. Same read-out and setting: then `N#Cc1c[nH]n2c(=O)c3c(nc12)CCCC3`, with “inactive”. Consider `CCOc1ccc(C2=[N+]([O-])C(C)(C)N(O)C2(C)C)cc1`, for which the AC50 entry was “inactive”. On the same count and under the same terms, the value for `CCNC(=O)CSc1nnc(C2CC2)n1-c1ccccc1` was “inactive”; that for `Cc1ccccc1OCC(O)Cn1c2ccccc2c2ccccc21` (stereo unspecified) was 1780 nM (active); that for `O=C1C(Cl)=C(Sc2nnc3c4ccccc4c4ccccc4c3n2)C(=O)c2ccccc21` was 398 nM (active). The same measure, in the same setting: the value for `Cc1nnc(N(C)C(=O)c2ccccn2)s1` was “inactive”. Consider `CCOCC(=O)Nc1cc(C(=O)Nc2ccccc2)ccc1Cl`, for which the concentration at half-maximal activity (AC50) is 2510 nM (active). The same measure, in the same setting: then `Cn1c(=N)c(S(=O)(=O)c2ccc(F)cc2)cc2c(=O)n3ccccc3nc21`, with 12600 nM (active); and `CCCCOC(=O)Nc1ccc(C)c(Cl)c1`, with 4470 nM (active); and `CCc1c2c(nc3cccc(C(C)C)c13)-c1cccc(=O)n1C2`, with 501 nM (active).

`C=C1C=C(Br)C2(OCCCO2)[C@H]2OC12` (stereo partly specified): the activity, negative = inhibition was -2.64% [at 11.4 µM]. As to `CN1CCN(c2ncc3nc(-c4cccc(C#N)c4)c(=O)n(CCC#N)c3n2)CC1`, the AC50 entry was “inactive”.

For the compound `Brc1ccc2cccnc2c1`, the AC50 is 2510 nM (active). Same read-out and setting: then `CC(C)Oc1ccc(/C(O)=C2/C(=O)C(=O)N(Cc3cccnc3)C2c2ccco2)cc1` (stereo unspecified), with “inactive”; and `CN(C)CCN1C(=O)C(O)=C(C(=O)c2cc3ccccc3o2)C1c1cccc(Br)c1` (stereo unspecified), with “inactive”.

Take `O=C(O)c1ccccc1CN1CCC[C@@H](C(=O)O)C1`: the activity, negative = inhibition is -5.22% [at 11.4 µM]. On to `COc1cccc(-c2nc(NCc3ccccc3)c3ccccc3n2)c1`, for which the AC50 is 3160 nM (active). On the same count and under the same terms, the value for `NS(=O)(=O)c1cccc2c1c([N+](=O)[O-])cc1nc(O)c(O)nc12` was “inactive”.

In the case of `C/C(CCC(=O)OC[C@@H]1O[C@H](C#Cc2ccccc2)C=C[C@@H]1Oc1ccc(C)cc1)=N/OC[C@@H](O)COCc1ccco1`, the activity, negative = inhibition is -4.08% [at 11.4 µM].

For `Brc1ccc(-c2csc(N3CCC(c4ccccc4)C3)n2)cc1` (stereo unspecified), the AC50 was 2510 nM (active). Still for that read-out and setting: the value for `O=C1NCC2(CCN(CCc3ccccc3)CC2)O1` was “inactive”; that for `O=C(Nc1ccc(F)cc1)c1cc(S(=O)(=O)N2CCCCC2)cs1` was 17800 nM (active). As for `CCCC(=O)Nc1nc2nc(-c3ccccc3)cc(-c3ccccc3)n2n1`, the AC50 is 2510 nM (active).

As for `CCOc1ccc(N(CCC#N)S(=O)(=O)c2ccc(OC)cc2)cc1`, the AC50 result was “inactive”. Take `CCO/C([O-])=N/c1c[n+](N2CCOCC2)no1`: the activity, negative = inhibition is -15.8% [at 25.6 µM].

As to `COC(=O)C[C@@H]1O[C@H]1[C@H](C)[C@@H](OC)C(C)C`, the activity, negative = inhibition is -6.59% [at 11.4 µM].

Regarding `COc1ccccc1N1CCN(CCCCNC(=O)c2ccc(-c3ccc(C(C)=O)cc3)cc2)CC1`, the AC50 was 25100 nM (active). As to `CC(C)CN1CCC2(CC1)CCN(C(=O)c1ccncc1)CC2`, the AC50 result is “inactive”. `C[C@@H]1/C=C\CC(=O)OC[C@H]2O[C@@H](C=C[C@@H]2O)[C@H](C)/C=C\CC(=O)OC1`: the activity, negative = inhibition was -3.64% [at 11.4 µM]. As for `Cc1ccc(OCC(=O)N/N=C\c2c(C)n(C)c3ccccc23)c([N+](=O)[O-])c1`, the AC50 was 562 nM (active). On to `C[N+]1(CCC(=O)c2ccco2)CC2CCC(CC2)C1` (stereo unspecified), for which the activity, negative = inhibition was -10.2% [at 11.4 µM].

For `CCOc1ccc(OCc2ccc(C(=O)NCc3cccnc3)o2)cc1`, the AC50 is 8910 nM (active). For the compound `COc1ccc(S(=O)(=O)n2ccc(-c3cnc(-c4ccccc4)s3)n2)cc1`, the AC50 was 1120 nM (active). On the same count and under the same terms, then `C[C@@](N)(C(=O)O)c1ccc(C(=O)O)cc1`, with “inactive”. Turning to `Cc1cc(C)c2nc(-c3ccccn3)cc(C(=O)Nc3ccc(S(=O)(=O)Nc4cc(C)on4)cc3)c2c1`, the AC50 result was “inactive”. Take `Oc1ccc(OCc2ccccc2)cc1`: the AC50 is 1580 nM (active). With `O=c1cnc2cnc(Nc3ccccc3)nc2n1C[C@H]1CCCO1`, the AC50 was 794 nM (active).

A word on the AC50: it is the concentration at which the activity in the assay is half-maximal.

Source of the values: PubChem BioAssay AID1851 (National Center for Advancing Translational Sciences (NCATS), 2009).
